Test results reported in PubChem BioAssay (NCI).
About 83,000 compounds went through this panel and 20% of them were active in at least one assay; those are over-represented in the sample as a whole.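 Values shown are percent growth following 48 h exposure of cells in 96-well plates to a single concentration of compound; below 10 was considered active.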 Active and inactive are the calls of the source.

System: HL-60(TB) leukemia
Assay: NCI-60 one-dose screen, 48 h (100 = growth as untreated, 0 = no growth, -100 = all killed)
Details: 10 µM unless noted

SMILES	growth
COc1cccc(COc2ccc(/C=C3/C(=O)Nc4cc(Cl)ccc43)cc2)c1	105% (inactive)
COc1cc(Nc2c(C#N)cnn3cc(-c4cnn(CC(C)(C)O)c4)cc23)ccc1Cl	47.8% (inactive)
N/C(=N\OC(=O)CSc1nc2ccccc2s1)c1ccc2ccccc2c1	105% (inactive)
COc1ccc(-c2nc3ccc(-c4nnc(SCC(=O)Nc5ccc(C(=O)/C=C/c6ccc(Cl)cc6)cc5)o4)cc3[nH]2)cc1	94.1% (inactive)
N#C/C(=C\c1ccc(-c2ccc(Cl)c(Cl)c2)o1)C(=O)Nc1ncc(Cc2ccc(Cl)cc2)s1	51.5% (inactive)
COc1ccc(NC2=C(Br)C(=O)C(C)=C(C)C2=O)cc1OC	-34.6% (active)
CCOC(=O)Nc1ccc(-c2nc(-c3cccc(O)c3)c(-c3ccnc(Br)c3)[nH]2)cc1	-11.1% (active)
COc1ccc(C(=O)/C=C/c2ccc(Oc3nc(NCCO)nc(N4CCOCC4)n3)c(OC)c2)cc1	15.5% (inactive)
CCNC(=O)Oc1ccc(/C(=C(/C)c2ccc(Cl)cc2)c2ccc(OCCN3CCCCCC3)cc2)cc1	1.41% (active)
COc1cc(/C=N/n2cnc3oc(-c4ccccc4)cc3c2=N)cc(CN2CCCC2)c1O	64.9% (inactive)
COc1ccc(C(=O)Nc2ncc(Cc3ccccc3Cl)s2)cc1	-1.93% (active)
Cc1[nH]c(C(=O)Nc2ccc(C(=O)NCC3CCNCC3)cc2OC(C)C)c(Cl)c1Cl	73.1% (inactive)
COc1ccc(-c2nn3c(-c4ccccc4F)nnc3s2)cc1	47.7% (inactive)
Cc1ccc(-n2cc(/C=N/NC(=O)c3nc(N)n[nH]3)c(-c3ccc(S(C)(=O)=O)cc3)n2)cc1	95.1% (inactive)
Nc1c(C(=O)Nc2ccc(C(F)(F)F)cc2)sc2nc(-c3cnccn3)cc(-c3cccs3)c12	51.9% (inactive)
O=C(CCCCCCN1CC(=O)N2[C@@H](c3cc(F)cc(F)c3)c3[nH]c4ccccc4c3C[C@H]2C1=O)NO	16.2% (inactive)
Cc1cnc2nc(NN)[nH]n12	100% (inactive)
CN1CCN(c2ccc(Nc3nc(NCCCNS(=O)(=O)c4ccc(F)cc4)c4sccc4n3)cc2)CC1	28.8% (inactive)
COc1ccc(NCc2cn(-c3ccc(C(=O)O)cc3)nc2-c2cc(C(F)(F)F)cc(C(F)(F)F)c2)cc1	90.6% (inactive)
COc1cc(-c2nc(-c3ccccc3)[nH]c2-c2ccnc(NCCCNS(=O)(=O)c3ccc(C)cc3)n2)ccc1F	93.4% (inactive)

SMILES	growth
CCS(=O)(=O)Nc1ccc(C(=O)CC2(O)C(=O)Nc3ccccc32)cc1 (stereo not given)	102% (inactive)
COc1ccc(Cn2cc3c(c2-c2cc(OC)c(OC)c(OC)c2)CCc2c(CN4CCCC4)noc2-3)cc1	3.57% (active)
CC1(C)CC[C@]2(C(=O)O)CC[C@]3(C)C(=CC[C@@H]4[C@@]5(C)CC/C(=N\OCCC#N)C(C)(C)[C@@H]5CC[C@]43C)[C@@H]2C1	148% (inactive)
CCCCc1nc(/C=N/Nc2nc(Nc3ccccc3)nc(Nc3ccc(S(N)(=O)=O)cc3)n2)c(Cl)[nH]1	118% (inactive)
CCCCc1nc2c(N)nc3ccccc3c2n1Cc1ccc(OC)cc1	31% (inactive)
N#Cc1nc(-c2ccc(Cl)cc2)oc1N1CCC(S(=O)(=O)N2CCOCC2)CC1	112% (inactive)
Nc1ncc(-c2ccc3ncnc(Nc4cccc(Cl)c4F)c3c2)cn1	90.5% (inactive)
COc1ccccc1NCc1cccn1Cc1ccc(F)cc1	104% (inactive)
COc1cc(-c2nc(SCCC(C)C)nc(NNC(=O)c3ccncc3)c2C#N)cc(OC)c1OC	116% (inactive)
Cc1csc(Nc2cccc(Nc3nc(C)cs3)c2)n1	77.3% (inactive)
N#Cc1c(NC(=O)c2ccc(F)c(Cl)c2)sc2c1CCC(=O)C2	-14.5% (active)
Cn1ccnc1C(=O)/C=C/c1ccc(NC(=O)Nc2ccc(Cl)cc2)cc1	44.2% (inactive)
Cc1cccc2c3c(sc12)C(c1ccc(F)cc1)C(C#N)=C(/N=C/c1ccc(Cl)cc1)O3 (stereo not given)	2.41% (active)
CC(C)Sc1nc(Nc2ccc(S(N)(=O)=O)cc2)c(C#N)c(-c2ccc(F)cc2)n1	45.4% (inactive)
Cc1ccc(-c2cc(-c3ccc(N(C)C)cc3)n3c(n2)nc2ccccc23)cc1	67.1% (inactive)
C#CCN(C)CCCOc1ccc(NCc2ccc(/C=C/C(=O)NO)cc2)cc1Cl	6.07% (active)
O=C1c2c(c3c4cc(O)ccc4oc3c3[nH]c4ccccc4c23)C(=O)N1O	9.22% (active)
ClC(Cl)c1nc(-c2ccco2)n2nc(-c3ccccc3)cc2n1	-24.4% (active)
Cc1ccc(NC(=O)c2cccc(CN3CCN(C)CC3)c2)cc1Oc1ccc(-c2[nH]nc3ncnc(N)c23)cc1	46.8% (inactive)
CN(C)c1ccc(/C=C2\Cc3c(F)ccc(Br)c3C2=O)cc1	79.6% (inactive)
